Several values for one entry are separate records, joined by “and”; a condition that tells them apart may be missing. Identical values can stand only once. Inconclusive results are not listed. The source holds several records for some structures; these can differ, active in one and inactive in another. Activity calls are given as the source filed them. Unless noted, calls come from the whole dose curve; as a rule, active = well fitted curve in the direction sought with a large enough effect in the repeat runs; inconclusive = weak or mixed curves; inactive = no such curve, though single readings can be large; an effect the other way counts as inactive or inconclusive.

Assay [1] concerns the target Nuclear receptor subfamily 1 group I member 3 (Homo sapiens) (UniProt Q14994). In words: qHTS assay to identify small molecule antagonists of the constitutive androstane receptor (CAR) signaling pathway (AID 1224838).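 Note: HepG2 cells stably expressing hCAR with CYP2B6 luciferase reporter stimulated by CITCO; nearly all actives have a fitted effect of over 40% in size.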 Note: potency is the fitted concentration of half-maximal effect. An outline of the steps: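 Antagonism measured as luciferase signal (ONE-Glo, 30 min, room temperature) in CAR-stimulated cells: HepG2-CYP2B6-hCAR double-stable line exposed 24 hr at 37 C to compound in a 15-point series plus 50 nM CITCO.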

Assay [2] has the same target. As to the kind of experiment: qHTS assay to identify small molecule agonists of the constitutive androstane receptor (CAR) signaling pathway (AID 1224839).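 For activation: HepG2 cells stably carrying human CAR and a CYP2B6 luciferase reporter; % is set by controls: 0 for no effect and ±100 for the full control effect.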 Note: nearly all actives have a fitted effect of over 15% in size. Note: potency is the fitted concentration of half-maximal effect. An outline of the steps:
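Using human hepatoma HepG2 cells engineered with hCAR and a CYP2B6-2.2kb reporter, 15-concentration compound series were incubated 24 h alongside PK11195 at 0.75 uM final, with luminescence quantified afterwards.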

For assay [3], the target named is Thyrotropin receptor (Homo sapiens) (UniProt P16473). As to the kind of experiment: qHTS assay to identify small molecule agonists of the thyroid stimulating hormone receptor (TSHR) signaling pathway (AID 1224843; calls by dose curve; note: % is set by controls: 0 for no effect and ±100 for the full control effect; nearly all actives have a fitted effect of over 45% in size). An outline of the steps: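 A cell-based cAMP HTRF format was run in TSHR-transfected HEK293 cells, 800 per well. Treatment: 30 min, room temperature. Detection: 1 h with labelled cAMP and anti-cAMP cryptate. Concentration-response over 15 points, three replicates.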
Thyrotropin receptor (Homo sapiens), sequence (P16473 whole entry, looked up): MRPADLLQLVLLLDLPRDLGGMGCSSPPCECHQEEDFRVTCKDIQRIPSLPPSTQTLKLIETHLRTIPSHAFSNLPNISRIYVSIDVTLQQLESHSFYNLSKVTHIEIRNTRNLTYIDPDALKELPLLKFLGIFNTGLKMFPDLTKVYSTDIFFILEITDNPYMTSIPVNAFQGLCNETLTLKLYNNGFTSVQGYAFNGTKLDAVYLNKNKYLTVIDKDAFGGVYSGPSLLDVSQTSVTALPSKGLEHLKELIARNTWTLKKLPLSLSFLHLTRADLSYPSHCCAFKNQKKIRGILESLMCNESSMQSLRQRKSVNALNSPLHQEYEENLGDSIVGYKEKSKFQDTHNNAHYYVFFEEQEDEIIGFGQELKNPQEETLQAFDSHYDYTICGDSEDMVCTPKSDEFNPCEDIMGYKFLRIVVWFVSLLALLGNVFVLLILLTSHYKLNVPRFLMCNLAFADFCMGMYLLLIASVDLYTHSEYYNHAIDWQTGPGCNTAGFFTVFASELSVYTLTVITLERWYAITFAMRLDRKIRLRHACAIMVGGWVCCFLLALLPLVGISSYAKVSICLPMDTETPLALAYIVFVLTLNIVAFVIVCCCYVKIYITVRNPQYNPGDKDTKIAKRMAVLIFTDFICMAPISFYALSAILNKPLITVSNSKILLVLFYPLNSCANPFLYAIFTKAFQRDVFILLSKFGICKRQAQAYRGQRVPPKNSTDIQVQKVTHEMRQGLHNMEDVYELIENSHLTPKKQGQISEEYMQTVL

The nature of assay [4]: qHTS assay to identify small molecule agonists of H2AX - cell viability counter screen (AID 1224847; calls by dose curve; note: nearly all actives have a fitted effect of over 30% in size; note: potency is the fitted concentration of half-maximal effect). An outline of the steps:
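After overnight plating of 1000 CHO-K1 cells per well, a 15-concentration compound series was applied for 3 hr at 37C. Luminescence from CellTiter-Glo, read following 30 min at room temperature, reflected cell viability.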

Assay [5] can be described thus: qHTS RealTime-Glo MT Cell Viability Assay in HepG2 cells - 24 hour (AID 1224867). Note: nearly all actives have a fitted effect of over 50% in size. Note: potency is the fitted concentration of half-maximal effect. An outline of the steps:
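qHTS, HepG2, 600 cells/well, RealTime-Glo (NanoLuc + prosubstrate) added with cells; 5 h preincubation; DMSO compound addition; 37 C; luminescence at 0/8/16/24/32/40 h.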

Assay [6] in a line: A CellTox Green Cytotoxicity Assay to monitor cytotoxicity in HEK293 cells - 0 hour (AID 1224869). For Cytotoxicity: % is set by controls: 0 for no effect and ±100 for the full control effect. Note: nearly all actives have a fitted effect of over 50% in size. Note: potency is the fitted concentration of half-maximal effect. An outline of the steps:
(§1)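 Fluorescence from a DNA-binding dye excluded by viable cells was measured repeatedly in the same HEK293 wells (600 cells/well) during continuous compound exposure at 37 C. Each assay gives one read point: 0, 8, 16, 24, 32 or 40 h.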

A short description of assay [7]: qHTS RealTime-Glo MT Cell Viability Assay in HepG2 cells - 40 hour (AID 1224870). Note: nearly all actives have a fitted effect of over 50% in size. Note: potency is the fitted concentration of half-maximal effect. An outline of the steps: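 Real-time viability: cells seeded at 600 per well together with NanoLuc and cell-permeant prosubstrate, compounds added after 5 h incubation. Luminescence tracked at 0, 8, 16, 24, 32 and 40 h of exposure.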
Assay [8] in a line: A CellTox Green Cytotoxicity Assay to monitor cytotoxicity in HEK293 cells - 40 hour (AID 1224871). Note: nearly all actives have a fitted effect of over 45% in size. Note: potency is the fitted concentration of half-maximal effect. An outline of the steps:
as §1

Assay [9] can be described thus: qHTS RealTime-Glo MT Cell Viability Assay in HEK293 cells - 16 hour (AID 1224872). Note: nearly all actives have a fitted effect of over 50% in size. Note: potency is the fitted concentration of half-maximal effect. An outline of the steps: (§2)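 Assay medium contained NanoLuc luciferase plus cell-permeant prosubstrate, added with HEK293 cells at 600 cells/well. After 5 h at 37 C/5% CO2 compounds were added; plates stayed at 37 C for 40 h with serial luminescence reads.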
The nature of assay [10]: qHTS assay to identify small molecule agonists of the hypoxia (HIF-1) signaling pathway - cell viability counter screen (AID 1224844; calls by dose curve; note: nearly all actives have a fitted effect of over 50% in size; note: potency is the fitted concentration of half-maximal effect). An outline of the steps:
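Cytotoxicity measured by CellTiter-Glo ATP luminescence in the wells also read for beta-lactamase signal. Cells were HRE-bla ME-180 (2,000/well, 0.5% dialyzed FBS), exposed to compounds for 17 h at 37C.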

Assay [11] can be described thus: qHTS RealTime-Glo MT Cell Viability Assay in HEK293 cells - 32 hour (AID 1224868). Note: nearly all actives have a fitted effect of over 50% in size. Note: potency is the fitted concentration of half-maximal effect. An outline of the steps: as §2
The nature of assay [12]: qHTS assay to identify small molecule agonists of the estrogen related receptor signaling pathway with the pleiotropic PPARgamma coactivator (PGC) from Tox21 10K library (AID 1224842). Note: % is set by controls: 0 for no effect and ±100 for the full control effect; nearly all actives have a fitted effect of over 15% in size. An outline of the steps: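 Luminescence from One-Glo (30 min, room temperature) measured after PGC/ERR cells had 18 h at 37 C with pinned compound (23 nL in DMSO). Cells had been seeded at 2,000 per well and pre-incubated 6 h.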

A short description of assay [13]: qHTS assay to identify small molecule antagonists of the estrogen related receptor (ERR) signaling pathway from Tox21 library (AID 1224848). Note: nearly all actives have a fitted effect of over 50% in size. Note: potency is the fitted concentration of half-maximal effect. An outline of the steps:
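ERR cell line, 2,000 cells/well. 6 h settle, then compound (DMSO) added; 18 h at 37 C; ONE-Glo luminescence after 30 min RT.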

Assay [14] is described as follows: qHTS assay to identify small molecule agonists of the estrogen related receptor (ERR) signaling pathway from Tox21 library (AID 1224849; calls by dose curve; note: % is set by controls: 0 for no effect and ±100 for the full control effect; nearly all actives have a fitted effect of over 15% in size). Conditions: ERR reporter cell line, ONE-Glo luciferase, 18 h. An outline of the steps: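 Luminescent agonist read-out (One-Glo, 30-minute room-temperature incubation) following 18-hour compound treatment at 37 C of the ERR cell line, which had been plated 6 hours before dosing.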

A short description of assay [15]: qHTS assay to identify small molecule antagonists of the estrogen related receptor signaling pathway with the pleiotropic PPARgamma coactivator (PGC) from Tox21 10K library (AID 1224841; call rule not given here). An outline of the steps:
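Luminescence (One-Glo, 30 min at room temperature) after 18 h compound treatment at 37 C of PGC/ERR reporter cells plated at 2,000 cells/well and settled 6 h beforehand.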

Assay [16] is described as follows: qHTS assay to identify small molecule agonists of the hypoxia (HIF-1) signaling pathway (AID 1224846; active = well fitted activation curve with a large enough effect in the signal ratio in the repeat runs, not every such curve was filed as active; the % refers to the signal ratio; note: % is set by controls: 0 for no effect and ±100 for the full control effect). An outline of the steps: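 Compounds added to ME-180 cells carrying hypoxia-response-element beta-lactamase reporter (0.5% dialyzed FBS, 5 h preplating), 17 h at 37C; agonist activity detected by CCF4-AM B/G FRET read-out.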
A short description of assay [17]: qHTS assay to identify small molecule agonists of H2AX (AID 1224845; active = well fitted activation curve with a large enough effect in the signal ratio in the repeat runs, not every such curve was filed as active; the % refers to the signal ratio; note: % is set by controls: 0 for no effect and ±100 for the full control effect). An outline of the steps: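 Phospho-H2AX Ser139 measured by HTRF (ex 320 nm; em 665 and 620 nm) after 24 hr antibody incubation. Compounds, 15 concentrations, 0.76% DMSO, were applied to CHO-K1 cells for 3hr at 37C before lysis.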
Assay [18] in a line: qHTS assay to identify small molecule antagonists of the estrogen related receptor signaling pathway with the pleiotropic PPARgamma coactivator (PGC) from Tox21 10K library - cell viability counter screen (AID 1224840; active = well fitted cell-killing curve with a large enough effect in the repeat runs, not every such curve was filed as active; note: nearly all actives have a fitted effect of over 40% in size; note: potency is the fitted concentration of half-maximal effect). An outline of the steps: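 Counter-screen for cytotoxicity: after 17.5 h compound exposure at 37 C, CellTiter-Fluor reagent added to PGC/ERR cells for 30 min and fluorescence read. Cells were seeded at 2,000 per well 6 h before dosing.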

Assay [19] is described as follows: qHTS assay to identify small molecule antagonists of the constitutive androstane receptor (CAR) signaling pathway - cell viability counter screen (AID 1224837). Note: potency is the fitted concentration of half-maximal effect; nearly all actives have a fitted effect of over 45% in size. An outline of the steps: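 Cytotoxicity counter-screen: CellTiter-Fluor fluorescence after 23 h compound exposure (15-point qHTS) in double-stable HepG2-CYP2B6-hCAR cells, with 50 nM CITCO added.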
Where [20] appears, read: at 92.4 µM (top of the series) unless noted.

Nuclear receptor subfamily 1 group I member 3 (Homo sapiens), sequence (Q14994 whole entry, looked up): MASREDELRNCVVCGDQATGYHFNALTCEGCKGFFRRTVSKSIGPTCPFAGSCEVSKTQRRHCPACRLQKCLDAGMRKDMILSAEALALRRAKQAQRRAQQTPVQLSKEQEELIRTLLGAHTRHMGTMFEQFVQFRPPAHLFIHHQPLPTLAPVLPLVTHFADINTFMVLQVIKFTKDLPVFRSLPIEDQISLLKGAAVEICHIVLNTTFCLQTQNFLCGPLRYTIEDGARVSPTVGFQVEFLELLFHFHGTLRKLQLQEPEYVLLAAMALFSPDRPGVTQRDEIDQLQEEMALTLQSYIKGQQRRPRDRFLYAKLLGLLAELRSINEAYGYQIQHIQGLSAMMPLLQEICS

In the case of `CN(C)c1ccc(N=NS(=O)(=O)O)cc1`, the Potency result in assay [1], in [3], in assay [5], in assay [6], in assay [7] and in assay [8] was “inactive” throughout. The Potency was 25.7 µM (active) in assay [2], 40.1 µM (active) in [4] and 14.5 µM (active) in [9].
`Nc1ccc2cc3ccc(N)cc3nc2c1`: the Potency in assay [10] was 24.5 µM (active) and inactive; in assay [11], 871 nM (active) and 2.13 µM (active); in assay [6], 38.9 µM (active) and 21.3 µM (active); in [7], 9.52 µM (active); in [8], 43.6 µM (active) and 21.3 µM (active); in [9] it was 6.16 µM (active) and 9.52 µM (active).
As to `Cc1oc(-c2ccccc2)nc1CCOc1ccc(C[C@H](Nc2ccccc2C(=O)c2ccccc2)C(=O)O)cc1`, the Potency entry in assay [12], in [3], in [13], in assay [5], in assay [11] and in [6] was “inactive” in each case. Moreover, the Potency entry in [7], in assay [8] and in assay [9] was “inactive” throughout. The Potency in [4] was 80 µM (active). In assay [14] (setting [20]), the activity change, positive = activation was -13.2% (inactive).
As to `O=C1NC2CCCCN2C12CCN(CCCN1c3ccccc3CCc3ccc(Cl)cc31)CC2` (centres undefined), the Potency entry in assay [2], in assay [12] and in assay [6] was “inactive” in each case. The Potency in assay [15] is 10.6 µM (active); in [13], 23.7 µM (active); in [5], 23.9 µM (active); in [11] it was 9.52 µM (active); in [7], 23.9 µM (active); in [8], 21.3 µM (active). In assay [9], the Potency is 8.49 µM (active). Further, the result in assay [16] was inactive. The activity change, positive = activation in assay [14] (setting [20]) was -64.1% [at 42.5 µM] (inactive).
Consider `CC(NCCC(c1ccccc1)c1ccccc1)c1ccccc1` (centres undefined), for which the Potency entry in assay [2] and in assay [10] was “inactive” each time. Also, the Potency in [5] is 21.3 µM (active); in assay [11], 19 µM (active); in assay [7], 21.3 µM (active); in assay [8], 21.3 µM (active); in [9], 21.3 µM (active).
On to `Clc1ccc(C(Cn2ccnc2)OCc2ccsc2Cl)c(Cl)c1` (centres undefined), for which the Potency entry in assay [1], in [12], in assay [10] and in assay [6] was “inactive” each time. The Potency was 23.7 µM (active) in assay [2]; 18.8 µM (active) in assay [15]; 18.8 µM (active) in [13]; 19 µM (active) in assay [11]; 15.1 µM (active) in assay [9]. The activity change, positive = activation in [14] (setting [20]) was -53.5% [at 42.5 µM] (inactive).
As to `C[C@H]1O[C@@H](O[C@H]2[C@@H](O)C[C@H](O[C@H]3[C@@H](O)C[C@H](O[C@H]4CC[C@@]5(C)[C@H](CC[C@@H]6[C@@H]5C[C@@H](O)[C@]5(C)[C@@H](C7=CC(=O)OC7)CC[C@]65O)C4)O[C@@H]3C)O[C@@H]2C)C[C@H](O)[C@@H]1O`, the Potency was 154 nM (active) and 107 nM (active) in assay [15]; 123 nM (active) and 153 nM (active) in assay [10]; 61.7 nM (active) and 54.3 nM (active) in assay [11]. The Potency result in assay [12], in [17], in [4], in assay [13], in [5] and in assay [8] was “inactive” throughout. Besides, the values for the activity change, positive = activation in assay [14] (at 42.5 µM (top of the series)) and in assay [14] (at 92.4 µM (top of the series)) were -72.5% (active) and -71.3% (inactive), respectively.
On to `COc1cc(C=C2CCC/C(=C\c3ccc(O)c(OC)c3)C2=O)ccc1O`, for which the Potency is 11.9 µM (active) in [15]; 15.1 µM (active) in assay [10]; 8.41 µM (active) in assay [13]; 23.9 µM (active) in assay [11]; 23.9 µM (active) in assay [7]; 21.3 µM (active) in assay [9]. Further, the Potency result in assay [12], in assay [3] and in [6] was “inactive” in each case. Also, the activity change, positive = activation in assay [14] (setting [20]) was -63.1% [at 42.5 µM] (inactive).
As to `CC=O`, the Potency in [1] is 36 µM (active); in assay [18], 25.5 µM (active); in assay [10], 40.7 µM (active); in assay [4] it was 14.9 µM (active); in assay [5], 51.3 µM (active); in assay [11], 0.575 µM (active). Moreover, the Potency was 51.3 µM (active) in [8] and 4.57 µM (active) in [9]. In assay [6], the Potency entry was “inactive”.
As for `CC(C)(c1cc(Br)c(OCCO)c(Br)c1)c1cc(Br)c(OCCO)c(Br)c1`, the Potency result in assay [1], in assay [12] and in assay [6] was “inactive” in each case. Moreover, the Potency in [18] was 42.3 µM (active); in [15], 16.8 µM (active); in assay [10] it was 42.7 µM (active); in [4], 87.8 µM (active); in assay [13] it was 11.9 µM (active); in assay [9], 17 µM (active). The activity change, positive = activation in assay [14] (setting [20]) is -67.7% (inactive).
On to `CC(C)c1cccc(C(C)C)c1N1C(=O)c2ccc(O)cc2C1=O`, for which the Potency entry in assay [18], in assay [3], in [10] and in assay [6] was “inactive” in each case. For the same compound, the Potency in assay [4] was 80 µM (active); in assay [5], 49 µM (active); in [7], 43.6 µM (active); in assay [8], 49 µM (active).
In the case of `CCC(C)c1cc([N+](=O)[O-])cc([N+](=O)[O-])c1OC(=O)OC(C)C` (centres undefined), the Potency in assay [19] is 61.1 µM (active); in assay [18], 43.3 µM (active); in [15], 21.7 µM (active); in assay [13] it was 19.3 µM (active); in [5] it was 54.9 µM (active). For the same compound, the Potency entry in [12], in assay [3], in assay [17], in assay [6] and in assay [8] was “inactive” in each case. Besides, in assay [14] (setting [20]), the activity change, positive = activation was -53.4% (inactive).
